Manual score data for 112 molecules are collected here from PubChem BioAssay AID623911 (Vanderbilt High Throughput Screening Facility, 2012).

The whole screen tested about 2,100 compounds, of which about 770 (37%) were called active. Some of the results follow. Unmarked numbers belong to inactive results.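 The calls were made as follows: active = by-eye trace score of 1 for enhancers or -1 for inhibitors, so actives lie on both sides (some results past the limit were not filed as active); inactive = score 0, or 3 fluorescent, or 4 baseline rise.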

Sequence of G protein-activated inward rectifier potassium channel 2 (Homo sapiens) + G protein-activated inward rectifier potassium channel 1 (Homo sapiens) (P48051 whole entry, looked up): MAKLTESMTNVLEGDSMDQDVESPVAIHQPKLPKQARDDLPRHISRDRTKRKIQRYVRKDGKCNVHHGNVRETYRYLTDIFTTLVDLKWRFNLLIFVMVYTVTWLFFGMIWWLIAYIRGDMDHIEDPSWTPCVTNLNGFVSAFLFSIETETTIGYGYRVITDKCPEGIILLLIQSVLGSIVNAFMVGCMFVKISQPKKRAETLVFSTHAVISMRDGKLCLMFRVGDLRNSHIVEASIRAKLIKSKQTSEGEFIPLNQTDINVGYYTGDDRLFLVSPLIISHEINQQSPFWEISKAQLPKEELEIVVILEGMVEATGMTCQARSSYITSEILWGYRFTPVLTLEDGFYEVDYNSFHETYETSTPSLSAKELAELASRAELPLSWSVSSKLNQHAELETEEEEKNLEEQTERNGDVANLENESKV
Sequence of G protein-activated inward rectifier potassium channel 2 (Homo sapiens) + G protein-activated inward rectifier potassium channel 1 (Homo sapiens) (P48549 whole entry, looked up): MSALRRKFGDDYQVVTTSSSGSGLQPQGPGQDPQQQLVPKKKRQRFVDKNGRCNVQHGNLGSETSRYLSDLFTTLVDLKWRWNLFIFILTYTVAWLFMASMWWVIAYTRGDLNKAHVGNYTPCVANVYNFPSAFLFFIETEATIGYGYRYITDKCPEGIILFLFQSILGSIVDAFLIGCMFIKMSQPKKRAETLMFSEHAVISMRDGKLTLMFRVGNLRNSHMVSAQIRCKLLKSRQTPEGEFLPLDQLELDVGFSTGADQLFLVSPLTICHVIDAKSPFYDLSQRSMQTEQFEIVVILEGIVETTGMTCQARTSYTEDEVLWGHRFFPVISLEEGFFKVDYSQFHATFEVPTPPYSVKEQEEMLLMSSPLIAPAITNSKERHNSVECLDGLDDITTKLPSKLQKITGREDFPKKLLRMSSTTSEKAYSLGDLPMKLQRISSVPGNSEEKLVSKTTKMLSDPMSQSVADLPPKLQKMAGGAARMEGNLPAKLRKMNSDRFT

This assay addresses G protein-activated inward rectifier potassium channel 2 (Homo sapiens) + G protein-activated inward rectifier potassium channel 1 (Homo sapiens) (UniProt P48051+P48549). As to the kind of experiment: GIRK1/2 thallium flux modulators, retest, confirmation, cell-based, HEK293 rmGlu8/hGIRK1/2, FluoZin-2 (AID 623911). The settings on record: HEK293 rmGlu8/hGIRK1/2, thallium flux FluoZin-2; actives lie on both sides; glutamate co-added at its EC20 level.
`COc1cc2cnncc2cc1OC`: the manual score is 0.
On to `CSc1nc2ccccc2cc1/C=C(\C#N)c1cccc(C)c1`, for which the manual score was 0.
For the molecule `CC(=O)Oc1ccc(N(C(C)=O)S(=O)(=O)c2cccs2)c2ccccc12`, the manual score was 0.
As to `COC(=O)[C@H](Cc1ccccc1)NC(=O)NCCC1=CCCCC1`, the manual score is 1 (active).
For `CC(C)(C)c1nn(-c2ccccc2)c2[nH]c(=O)c(CNCc3ccc4c(c3)OCO4)cc12`, the manual score was 0.
Take `O=C(Nc1ccc(O)c(-c2nc3ccccc3s2)c1)C1=COCCO1`: the manual score was 0.
On to `COc1ccc(Br)cc1CNC(=O)Nc1cccs1`, for which the manual score is 1 (active).
`CCOC(=O)c1nn(-c2ccc(F)cc2)c(C)c1C(C)=O`: the manual score is 0.
With `CCCC(c1c(C)n(C)n(-c2ccccc2)c1=O)c1c(C)n(C)n(-c2ccccc2)c1=O`, the manual score was 0.
For the molecule `CCOC(=O)C1=C(NC(=S)NC(=O)c2ccccc2)c2ccccc2CC1(C)C`, the manual score is 0.
Consider `COc1c(Cl)cc(Cl)cc1CNCCNCC(C)O` (configuration not stated), for which the manual score is 1 (active).
As to `N#C/C(=C/c1ccc(N2CCOCC2)o1)c1nc2ccccc2[nH]1`, the manual score was 3.
On to `COc1cc(NC(=O)Cc2cccs2)cc(OC)c1`, for which the manual score was 1 (active).
On to `CCCCn1c(SCC(=O)/C(C#N)=C(\C)N)nc2ccccc2c1=O`, for which the manual score was 0.5.
As for `O=[n+]1cc(-c2ccccc2)n([O-])c2c1CCC2`, the manual score is 0.
For `Cc1[nH]n(-c2ccccc2)c(=O)c1N=Nc1nccs1`, the manual score is 1 (active).
Regarding `CCOC(=O)C(Cc1ccccc1)NC(=O)Cn1nnc(-c2ccccc2)n1` (configuration not stated), the manual score is 1 (active).
For the molecule `Cc1cc(Cl)ccc1OCC(=O)Nc1ccccc1N1CCOCC1`, the manual score was -1 (active).
With `Cc1ccc(C)c(-n2nnnc2SCC(=O)Nc2cccc(-c3nnc4n3CCCCC4)c2)c1`, the manual score was 3.
With `Cc1ccc(C(=O)Nc2cnc3ccccn3c2=O)cc1`, the manual score is 0.
Turning to `COc1ccccc1C1=Nn2c(nnc2C2CCCCC2)SC1`, the manual score is -1 (active).
Take `O=c1c2ccccc2nc(-c2cccc(Cl)c2)n1O`: the manual score was 1 (active).
In the case of `CCC1Oc2ccc(C)cc2N(CC(=O)N(Cc2ccc(C)o2)C2CCCC2)C1=O` (configuration not stated) it was -1 (active); in that of `COc1ccc2[nH]c(C)c(C(=O)CN3CC(C)OC(C)C3)c2c1` (configuration not stated), 0; in that of `O=C(Nc1nncs1)c1ccccc1NS(=O)(=O)c1cccs1`, 0.
In the case of `O=C(NC(=S)N1CCCc2ccccc21)c1ccc(Br)cc1`, the manual score was 1 (active).
Under `N#Cc1ccc(-c2csc(NC3=NCCCCC3)n2)cc1` stands -1 (active); under `Cn1cc(CCC(=O)NCc2ccc3c(c2)OCO3)c2ccccc21`, 0.
In the case of `CN1C(=O)c2oc3ccccc3c(=O)c2C1c1ccccn1` (configuration not stated) it was 0; in that of `CCc1ccc(NCc2cc3c(C)nn(-c4ccccc4)c3[nH]c2=O)cc1`, 0; in that of `Cn1c(NC(=O)Cc2ccc(F)cc2)cc(=O)n(C)c1=O`, 0.
In the case of `S=C1NC2=C(CCCC2)C2(CCCCC2)N1`, the manual score was 0.
Regarding `COc1cccc(NC(=O)Cn2cc3c(n2)CCCCC3)c1`, the manual score was 1 (active).
As for `O=C(NCCCN1CCN(c2cccc(Cl)c2)CC1)c1cccc(N2CCCC2=O)c1`, the manual score is 0.
With `CC/C(=N\NC(=S)Nc1cc(C)ccc1C)c1ccc(OC(F)F)cc1`, the manual score was 0.
In the case of `COc1ccc(C(=O)NC(=S)N2CCCCC2)cc1`, the manual score was 2.
Regarding `CC(C)C(=O)Nc1nnn(C)n1`, the manual score is 0.
Turning to `CCC1CCCCN1C(=O)CSc1nnc(-c2ccco2)o1` (configuration not stated), the manual score was 0.
Take `CO/N=C(\Cn1ncc(N2CCCC2)c(Cl)c1=O)c1ccc(Cl)cc1`: the manual score was -1 (active).
Regarding `CCN(CC)c1ccc(/C=C2/C(=O)c3ccc(C(=O)O)cc3C2=O)cc1`, the manual score is 3.
As to `CC(C)C(C)(C#N)NC(=O)CSc1ncnc2sc(-c3ccccc3)cc12` (configuration not stated), the manual score is 0.
On to `CC(C)COn1c(=S)[nH]c2ccccc2c1=O`, for which the manual score was 1 (active).
Take `Cc1ccc(OCCCC(=O)Nc2nccs2)cc1`: the manual score is 0.
In the case of `C=CCNC(=S)NNC(=O)COc1ccc(Cl)cc1Cl` it was 0; in that of `CC(C)(C)NC(=O)C(c1ccncc1)N(C(=O)c1csnn1)c1ccccc1` (configuration not stated), 0; in that of `COc1ccc(C2C(C(N)=O)=C(C)Nc3nc(-c4cccc(Cl)c4)nn32)cc1OC` (configuration not stated), 0.
Turning to `CCCn1c(C)cc(/C=C(\C#N)C(=O)OCC(=O)Nc2cccc(OC)c2)c1C`, the manual score is 1 (active).
As for `CC1CCCC(NC(=O)Nc2cccs2)C1C` (configuration not stated), the manual score was 1 (active).
Take `Cc1cc(C(=O)OCC(=O)Nc2ccc(F)cc2)c(C)o1`: the manual score was 0.
`Cc1ccc(C)c(OCC(=O)Nc2nc3ccc([N+](=O)[O-])cc3s2)c1C`: the manual score is 0.
In the case of `N#Cc1c(-c2ccco2)nc(SCc2ccc(F)cc2)[nH]c1=O` it was 0; in that of `CCN(CC)CCCn1c(=S)[nH]c2cc(Cl)ccc2c1=O`, 0.
As for `COc1cccc(C(=O)NCc2cn3ccsc3n2)c1`, the manual score is 0.
Turning to `CCn1c(SCC(N)=O)nc2c(c1=O)C1(CCCC1)Cc1ccccc1-2`, the manual score was 0.
For the molecule `CCCCNc1c2c3c(cccc3n(C)c1=O)C(=O)c1ccccc1-2`, the manual score is 3.
`Cc1ccc(NC(=S)N=Nc2c(O)n(C)c3ccc(S(=O)(=O)N4CCOCC4)cc23)cc1`: the manual score was 0.
On to `Brc1ccc(-c2nnc3c4ccccc4nc(N4CCOCC4)n23)cc1`, for which the manual score was 0.
As for `Cc1c(C#N)c2ccccc2n1CC(=O)O`, the manual score is 0.
Take `CCN(C(=O)COc1cc(=O)n(CC)c2ccccc12)c1cc(Cl)ccc1OC`: the manual score was -0.5.
In the case of `Cc1ccc(C2c3c(oc4ccc(Cl)cc4c3=O)C(=O)N2CCCN2CCOCC2)o1` (configuration not stated), the manual score was 0.5.
Take `CCc1ccc(/C=C/C(=O)c2cc(Br)ccc(=O)c2O)cc1`: the manual score was 1 (active).
Take `Clc1ccccc1-c1nnc2sc(CCc3ccccc3)nn12`: the manual score is 0.
On to `Cc1cccc(N2CCN(C(=O)c3ccc(Cl)c(S(=O)(=O)N4CCc5ccccc5C4)c3)CC2)c1C`, for which the manual score is 0.
Regarding `CC1CCN(c2c([N+](=O)[O-])c(=O)oc3ccccc23)CC1`, the manual score was 0.
Turning to `CCOC(=O)CSc1nnc(-c2ccccc2OC)o1`, the manual score is -0.5.
Under `COc1ccccc1C(=O)NC(=S)NNC(=O)c1sc2ccccc2c1Cl` stands 0.
As to `COc1ccc(/C=N/n2c(SC)nnc2-c2ccccc2)c(OC)c1OC`, the manual score was -1 (active).
Consider `CCCOC(=O)NC(CC)COC(=O)Nc1cccc(C)c1C` (configuration not stated), for which the manual score is 0.
For `c1ccc2c(N3CCCCCC3)nc(-c3ccncc3)nc2c1`, the manual score was -1 (active).
As to `O=C(NC(=S)Nc1ccc2c(c1)OCO2)c1ccccc1`, the manual score is 0.
Consider `CCCn1c(=O)c2ccccc2n2c(SCC(=O)N3CCc4ccccc4C3)nnc12`, for which the manual score was -1 (active).
Take `Cc1c(C(=O)NCc2cccnc2)oc2ccc(S(=O)(=O)N3CCC4(CC3)OCCO4)cc12`: the manual score is 0.
On to `COCCCNCCCOc1ccc(Cl)cc1Br`, for which the manual score is 0.
For `Cc1ccn2c(NC3CCCCC3)c(C(C)C)nc2c1`, the manual score is -1 (active).
On to `CCN(C(=O)c1cc(Cl)ccc1OC)C1CCCCC1`, for which the manual score is -0.5.
For the molecule `Cc1ccc2cccc(S(=O)(=O)N3CCN(c4ccccc4F)CC3)c2n1`, the manual score is -1 (active).
In the case of `O=C(NNC(=O)c1cccnc1SCc1cccc([N+](=O)[O-])c1)c1ccccn1`, the manual score is 0.
Take `COC(=O)c1ccccc1NC(=S)NC(=O)c1ccc(C)cc1`: the manual score was 1 (active).
Regarding `CCCCn1c(=N)n(CC(O)COc2cccc(C)c2)c2ccccc21` (configuration not stated), the manual score is -1 (active).
For the molecule `CCOc1ccc(N2C(=O)CC(SC(=NC)Nc3ccc(F)cc3)C2=O)cc1` (configuration not stated), the manual score is 0.
`CCSc1nnc(NC(=O)NC(CC)(C(F)(F)F)C(F)(F)F)s1`: the manual score is 1 (active).
For the molecule `COc1ccc(C(=O)C2C(c3ccc(-c4ccccc4[N+](=O)[O-])o3)NC(=O)NC2(O)C(F)(F)F)cc1` (configuration not stated), the manual score is -1 (active).
Take `COc1cccc2[nH]c3c(N4CCCC(C)C4)ncnc3c12` (configuration not stated): the manual score was -1 (active).
Regarding `CSc1cccc(NC(=O)CN(c2ccccc2)S(=O)(=O)N(C)C)c1`, the manual score was 1 (active).
For `Cc1cccc(OCC(O)CN2C(C)(C)CC(O)CC2(C)C)c1` (configuration not stated), the manual score is 0.
For `COc1ccc2cc(C(=O)NCC(=O)O)sc(=O)c2c1OC`, the manual score is 0.
Regarding `O=c1[nH]c2ccccc2n1CCC1CCCCC1`, the manual score was 0.
Take `CCCCn1c(=O)nc2n(-c3ccccc3)c3ccccc3cc-2c1=O`: the manual score is 0.
As for `COc1ccc(Nc2nc(N)nc(CSc3nnc(C)s3)n2)cc1`, the manual score is 0.
Consider `Cc1[nH]n(-c2ccc(F)cc2)c(=O)c1/C=N/c1sc2c(c1C#N)CCCC2`, for which the manual score is 3.
In the case of `O=C(CSCC(=O)N1CCCCC1)Nc1nc(-c2ccc(Cl)s2)cs1`, the manual score was 0.
For `O=C(NC(=S)N1CCN(c2ccc([N+](=O)[O-])cc2)CC1)c1ccc(F)cc1`, the manual score is 1 (active).
With `Cc1nc(/N=C(\N)NC(=O)c2ccccc2)nc2ccccc12`, the manual score was 0.
Regarding `S=c1[nH]nc(-c2cc3c(s2)-c2ccccc2CC3)o1`, the manual score is 1 (active).
In the case of `CCN(CC)c1ccc2cc(C(=O)NNC(=O)c3ccc(S(=O)(=O)N4CCCCC4)cc3)c(=O)oc2c1`, the manual score is 0.
As to `O=C(O)c1cnc(-c2ccccc2)nc1Sc1ccccc1Cl`, the manual score is 0.
As to `CCOC(=O)Cc1csc(NC(=S)NC(=O)c2ccccc2Br)n1`, the manual score is 1 (active).
Turning to `Cc1cc2cc3c(cc2nc1SCC(=O)N1CCN(C(=O)c2ccco2)CC1)OCO3`, the manual score was 0.
`Cc1ccccc1C(=O)NNC(=S)NC(=O)c1ccccc1`: the manual score was 1 (active).
Under `Cc1ccc(-c2cn(-c3ccccc3)c(SCC(=O)NC3CCS(=O)(=O)C3)n2)cc1C` (configuration not stated) stands 0.
As to `S=C(Nc1cccc(Cl)c1)Nc1cccc2cnccc12`, the manual score was 1 (active).
Turning to `CN(C1CCCCC1)S(=O)(=O)c1ccc(NC(=S)NC(=O)c2cccs2)cc1`, the manual score is 0.
As for `O=C(Nc1ccncc1)c1ccc2c(c1)C(=O)N(C1CCCCC1)C2=O`, the manual score was 0.
With `COc1ccc(N2CCN(c3nc4c(c(=O)n(C)c(=O)n4C)n3Cc3ccccc3)CC2)cc1`, the manual score is -1 (active).
In the case of `CCN1CCN(c2ccc(NC(=O)CCc3c(C)nc4c(-c5ccccc5)c(C)nn4c3C)cc2)CC1` it was 0; in that of `CC1(C)CC(=O)C2=C(C1)NC(SCC(=O)Nc1ccccc1)=C(C#N)C2c1ccco1` (configuration not stated), 0.
In the case of `Cc1ccccc1C(=O)N/N=C/c1ccc([N+](=O)[O-])s1`, the manual score is 0.
As for `Cc1ccc(C2CC2C(=O)NNC(=S)Nc2cccc(C)c2)cc1` (configuration not stated), the manual score was 0.
In the case of `COC(=O)C(NC(=O)COc1ccccc1)(Nc1nc2c(s1)CCCC2)C(F)(F)F` (configuration not stated), the manual score was -1 (active).
`Cc1cccc(NC(=O)NC(C)CCc2ccccc2)c1` (configuration not stated): the manual score is 1 (active).
For `COc1ccc(/C=C2\SC(=O)NC2=S)cc1OC`, the manual score is 1 (active).
Turning to `Cc1ccnc(NC(=S)NC(=O)/C=C/c2ccco2)c1`, the manual score was 0.
